“And” between values parts separate entries of the source, which are not always exact repeats. Equal entries are not always repeated. Where a structure was tested more than once in an assay, its records may differ in their call. The source made the active and inactive calls. The calls were made as follows: active = hit-call score of the fitted dose curve at least 0.9, where 1 is the maximum; inactive = score below 0.9.
Key:
[1] = ATG_E_Box_CIS: Attagene CIS-FACTORIAL HepG2 Assay for human Enhancer Box (E-box) (AID 2282936); conditions: HepG2 E-box cis-reporter transcription, actives raise or lower the signal
Procedure, shortened: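 HepG2 cells transiently transfected with multiplexed cis-element reporter units, dosed 24 h; reporter mRNA quantified by RT-PCR, 6-FAM labelling, HpaI digestion and capillary electrophoresis. E-box (USF1) signal fitted bidirectionally vs DMSO.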

[2] = ATG_M_61_CIS: Attagene CIS-FACTORIAL HepG2 Assay for M61 Transcription Factor (Internal Marker) (AID 2282937); conditions: HepG2 Attagene CIS-FACTORIAL M61 internal marker reporter; actives raise or lower the signal
Procedure, shortened: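 Endogenous transcription factor activity in HepG2 is read through transiently transfected cis-element reporter units. After 24 h dosing, RNA undergoes reverse transcription, PCR and primer extension with 6-FAM before capillary electrophoresis; DMSO-referenced bidirectional fit.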

[3] = ATG_EGR_CIS: Attagene CIS-FACTORIAL HepG2 Assay for human Early Growth Response 1 (EGR1) (AID 2282938); conditions: HepG2 Attagene CIS-FACTORIAL EGR reporter mRNA; actives raise or lower the signal
Procedure, shortened: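 Activity is taken as induction or loss of reporter mRNA versus DMSO, fitted bidirectionally. Transcripts from cis-regulated reporter units in transiently transfected HepG2 were measured after 24 h by RT-PCR with capillary electrophoresis.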

[4] = ATG_M_19_CIS: Attagene CIS-FACTORIAL HepG2 Assay for M19 Transcription Factor (Internal Marker) (AID 2282939); conditions: HepG2 Attagene CIS-FACTORIAL M19 internal marker reporter; actives raise or lower the signal
Procedure, shortened: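 Chemical-treated HepG2 (24 h) with MRTU constructs; reporter transcripts detected by fluorescent RT-PCR fragment analysis on capillary electrophoresis. Internal background marker, DMSO as baseline.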

[5] = ATG_ERE_CIS: Attagene CIS-FACTORIAL HepG2 Assay for Estrogen Response Element (ERE) (AID 2282940); conditions: HepG2 ERE cis-reporter, Attagene RNA transcript; actives raise or lower the signal
Procedure, shortened: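 Human liver cells (HepG2) bearing transiently transfected, promoter-regulated reporter units were exposed 24 h. Reporter mRNA induction was detected by capillary electrophoresis of labelled RT-PCR products and fitted bidirectionally to DMSO.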

[6] = ATG_Ets_CIS: Attagene CIS-FACTORIAL HepG2 Assay for human Erythroblast Transformation Specific (ETS) (AID 2282941); conditions: HepG2 ETS cis-reporter transcription, actives raise or lower the signal
Procedure, shortened: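 Human HepG2 hepatoma cells were transiently transfected with promoter-driven reporter constructs and treated for 24 hours. Reporter transcripts were quantified by RT-PCR with fluorescent primer extension; bidirectional curve fitting used DMSO as reference.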

[7] = biological target: Hepatocyte nuclear factor 3-beta (Homo sapiens) (UniProt Q9Y261); assay: ATG_FoxA2_CIS: Attagene CIS-FACTORIAL HepG2 Assay for human Forkhead box A2 (FOXA2) (AID 2282942); conditions: HepG2 cis-reporter transcription factor activity, 24 h; actives raise or lower the signal
Procedure, shortened: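 Reporter transcript induction is measured by fluorescence after capillary electrophoresis of RT-PCR products from HepG2 cells exposed 24 h. Cis-regulated reporter units report endogenous factor activity; curves fitted both directions against DMSO.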

[8] = ATG_FoxO_CIS: Attagene CIS-FACTORIAL HepG2 Assay for human Forkhead box O (FoxO) (AID 2282943); conditions: HepG2 Attagene cis-reporter, FoxO element, mRNA; actives raise or lower the signal
Procedure, shortened: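 Read-out: fluorescence of 6-FAM-labelled reporter cDNA fragments resolved by capillary electrophoresis. Transiently transfected HepG2 cells were dosed for 24 h; activity fitted in both directions relative to DMSO controls.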

[9] = ATG_GLI_CIS: Attagene CIS-FACTORIAL HepG2 Assay for human Zinc Finger Protein GLI1 (AID 2282945); conditions: HepG2, Attagene cis-factorial reporter mRNA, GLI element; actives raise or lower the signal
Procedure, shortened: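 Transiently transfected HepG2 cells report endogenous transcription factor activity via cis-element-driven reporter units. After 24 h compound exposure, reporter mRNA was measured by RT-PCR with capillary electrophoresis; bidirectional fitting against DMSO baseline.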

[10] = biological target: Bile acid receptor (Homo sapiens) (UniProt Q96RI1); assay: ATG_IR1_CIS: Attagene CIS-FACTORIAL HepG2 Assay for human Nuclear Receptor Subfamily 1 Group H Member 4 (NR1H4), IR1 submotif (AID 2282946); conditions: IR1 reporter transcription, actives raise or lower the signal
Procedure, shortened: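 HepG2 cells transiently transfected with multiple cis-promoter-driven reporter units to measure endogenous transcription factor activity; 24 h exposure. Reporter mRNA read by RT-PCR, FAM labelling, HpaI digestion and capillary electrophoresis. Bidirectional fit versus DMSO.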

[11] = ATG_GRE_CIS: Attagene CIS-FACTORIAL HepG2 Assay for human Glucocorticoid Response Elements (GRE) (AID 2282947); conditions: HepG2 GRE cis-reporter, Attagene multiplex mRNA; actives raise or lower the signal
Procedure, shortened: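 Transiently transfected HepG2 cells carrying GRE cis-reporter units (endogenous TF activity) dosed 24 h; reporter mRNA quantified by RT-PCR, 6-FAM labelling, HpaI digestion and capillary electrophoresis. Bidirectional fit versus DMSO baseline.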

[12] = ATG_ISRE_CIS: Attagene CIS-FACTORIAL HepG2 Assay for human Interferon Regulatory Factor 1 (IRF1) binding to an Interferon-Stimulated Response Element (ISRE) (AID 2282948); conditions: HepG2 ISRE cis-reporter (Attagene), mRNA transcription readout; actives raise or lower the signal
Procedure, shortened: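 Cell-based cis-reporter assay; HepG2; 24 h exposure; reporter mRNA by RT-PCR plus capillary electrophoresis fluorescence; activity in either direction scored relative to DMSO.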

[13] = ATG_M_32_CIS: Attagene CIS-FACTORIAL HepG2 Assay for M32 Transcription Factor (Internal Marker) (AID 2282949); conditions: HepG2 Attagene cis-factorial M32 reporter, mRNA; actives raise or lower the signal;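 also: background control marker of the multiplexed CIS panel rather than a real target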
Procedure, shortened: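 HepG2 cells transiently transfected with multiplexed cis-regulated reporter units, dosed 24 h. Reporter mRNA quantified by RT-PCR, 6-FAM labelling, HpaI digestion and capillary electrophoresis; bidirectional fit vs DMSO.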

[14] = biological target: Hypoxia-inducible factor 1-alpha (Homo sapiens) (UniProt Q16665); assay: ATG_HIF1a_CIS: Attagene CIS-FACTORIAL HepG2 Assay for human Hypoxia Inducible Factor 1 (HIF1A) (AID 2282951); conditions: HepG2 Attagene cis-factorial HIF1a reporter transcription; actives raise or lower the signal
Procedure, shortened: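 Fluorescence intensity of capillary-separated, 6-FAM-labelled reporter amplicons gives mRNA induction in HepG2 cells carrying transfected cis-promoter reporter units; cells exposed 24 h, responses fitted up or down from DMSO.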

[15] = biological target: Hepatocyte nuclear factor 6 (Homo sapiens) (UniProt Q9UBC0); assay: ATG_HNF6_CIS: Attagene CIS-FACTORIAL HepG2 Assay for human Hepatocyte Nuclear Factor 6 (HNF6) (AID 2282952); conditions: HepG2 Attagene cis-factorial HNF6 reporter transcription; actives raise or lower the signal
Procedure, shortened: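 HepG2 cells transiently transfected with cis-element-driven multiple reporter transcription units, dosed 24 h; reporter mRNA quantified by RT-PCR, FAM primer extension, HpaI digestion and capillary electrophoresis; bidirectional fit versus DMSO baseline.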

[16] = biological target: Heat shock factor protein 1 (Homo sapiens) (UniProt Q00613); assay: ATG_HSE_CIS: Attagene CIS-FACTORIAL HepG2 Assay for human Heat Shock Transcription Factor 1 (HSE) (AID 2282953); conditions: HepG2 HSE cis-reporter, Attagene RNA transcription; actives raise or lower the signal
Procedure, shortened: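 Liver-derived HepG2 cells carry transiently introduced multiple reporter units governed by cis promoters. Reporter RNA measured 24 h post-dose through reverse transcription, PCR amplification, fluorescent labelling and capillary electrophoresis, normalised to DMSO.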

[17] = ATG_MRE_CIS: Attagene CIS-FACTORIAL HepG2 Assay for human Metal Responsive Element (MRE) (AID 2282954); conditions: HepG2 MRE cis-reporter transcription, Attagene multiplex; actives raise or lower the signal
Procedure, shortened: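 HepG2 cells transiently transfected with cis-element-driven reporter units; mRNA measured 24 h after dosing. Reporter transcripts quantified by RT-PCR, FAM labelling, HpaI digestion and capillary electrophoresis; bidirectional fit versus DMSO.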

[18] = ATG_PBREM_CIS: Attagene CIS-FACTORIAL HepG2 Assay for human Phenobarbital-responsive Enhancer Module (PBREM) (AID 2282955); conditions: HepG2 PBREM cis-reporter, Attagene multiplexed transcription; actives raise or lower the signal
Procedure, shortened: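 Cells were transfected with cis-element reporter units and treated for 24 h, after which RNA was extracted and reporter transcripts measured by RT-PCR and capillary electrophoresis.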

[19] = ATG_M_06_CIS: Attagene CIS-FACTORIAL HepG2 Assay for M06 Transcription Factor (Internal Marker) (AID 2282950); conditions: HepG2 Attagene CIS-FACTORIAL M06 internal marker reporter; actives raise or lower the signal
Procedure, shortened: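 Cells (HepG2, transiently carrying cis-driven reporter units) receive chemical for 24 h before RNA isolation. Reporter cDNA is PCR-amplified, FAM-labelled by primer extension, HpaI-digested and sized on a capillary analyser.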

[20] = ATG_GATA_CIS: Attagene CIS-FACTORIAL HepG2 Assay for human GATA Binding Protein (AID 2282944); conditions: HepG2 GATA cis-element reporter, Attagene multiplex mRNA; actives raise or lower the signal
Procedure, shortened: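 Transfected cis-reporter HepG2 cells were treated with chemicals for 24 hours. Total RNA was then converted to cDNA, amplified with reporter-specific primers and analysed by fluorescent capillary electrophoresis, using DMSO-treated wells as baseline.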

Measured: AC50

Chain of Heat shock factor protein 1 (Homo sapiens) (Q00613 whole entry, looked up): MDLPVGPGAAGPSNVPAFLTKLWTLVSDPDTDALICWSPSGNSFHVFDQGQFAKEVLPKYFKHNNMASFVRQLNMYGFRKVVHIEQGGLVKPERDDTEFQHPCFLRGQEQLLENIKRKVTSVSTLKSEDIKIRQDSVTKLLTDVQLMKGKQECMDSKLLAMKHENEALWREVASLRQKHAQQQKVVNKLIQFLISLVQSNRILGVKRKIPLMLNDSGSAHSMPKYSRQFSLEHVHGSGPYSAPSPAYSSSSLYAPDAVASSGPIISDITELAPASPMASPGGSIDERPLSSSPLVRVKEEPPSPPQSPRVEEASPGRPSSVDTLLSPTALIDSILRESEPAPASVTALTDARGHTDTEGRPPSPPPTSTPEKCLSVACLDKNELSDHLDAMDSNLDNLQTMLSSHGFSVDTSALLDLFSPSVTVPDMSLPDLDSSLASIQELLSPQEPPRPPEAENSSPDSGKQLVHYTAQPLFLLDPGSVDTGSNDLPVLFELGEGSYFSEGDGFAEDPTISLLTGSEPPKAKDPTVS
Chain of Hepatocyte nuclear factor 3-beta (Homo sapiens) (Q9Y261 whole entry, looked up): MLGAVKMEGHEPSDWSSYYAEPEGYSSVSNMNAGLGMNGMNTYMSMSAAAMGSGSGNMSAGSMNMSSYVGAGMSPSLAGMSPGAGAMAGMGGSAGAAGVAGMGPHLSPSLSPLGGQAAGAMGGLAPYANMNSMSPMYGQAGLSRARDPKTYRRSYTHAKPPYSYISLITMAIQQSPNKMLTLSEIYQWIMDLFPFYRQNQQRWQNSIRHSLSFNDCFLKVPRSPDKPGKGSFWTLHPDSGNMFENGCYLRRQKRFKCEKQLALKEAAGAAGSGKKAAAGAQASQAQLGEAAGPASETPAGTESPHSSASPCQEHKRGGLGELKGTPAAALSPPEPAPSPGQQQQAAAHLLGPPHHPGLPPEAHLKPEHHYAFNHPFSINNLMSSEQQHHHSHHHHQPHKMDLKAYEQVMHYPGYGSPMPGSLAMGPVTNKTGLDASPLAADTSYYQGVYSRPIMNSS
Chain of Hypoxia-inducible factor 1-alpha (Homo sapiens) (Q16665 whole entry, looked up): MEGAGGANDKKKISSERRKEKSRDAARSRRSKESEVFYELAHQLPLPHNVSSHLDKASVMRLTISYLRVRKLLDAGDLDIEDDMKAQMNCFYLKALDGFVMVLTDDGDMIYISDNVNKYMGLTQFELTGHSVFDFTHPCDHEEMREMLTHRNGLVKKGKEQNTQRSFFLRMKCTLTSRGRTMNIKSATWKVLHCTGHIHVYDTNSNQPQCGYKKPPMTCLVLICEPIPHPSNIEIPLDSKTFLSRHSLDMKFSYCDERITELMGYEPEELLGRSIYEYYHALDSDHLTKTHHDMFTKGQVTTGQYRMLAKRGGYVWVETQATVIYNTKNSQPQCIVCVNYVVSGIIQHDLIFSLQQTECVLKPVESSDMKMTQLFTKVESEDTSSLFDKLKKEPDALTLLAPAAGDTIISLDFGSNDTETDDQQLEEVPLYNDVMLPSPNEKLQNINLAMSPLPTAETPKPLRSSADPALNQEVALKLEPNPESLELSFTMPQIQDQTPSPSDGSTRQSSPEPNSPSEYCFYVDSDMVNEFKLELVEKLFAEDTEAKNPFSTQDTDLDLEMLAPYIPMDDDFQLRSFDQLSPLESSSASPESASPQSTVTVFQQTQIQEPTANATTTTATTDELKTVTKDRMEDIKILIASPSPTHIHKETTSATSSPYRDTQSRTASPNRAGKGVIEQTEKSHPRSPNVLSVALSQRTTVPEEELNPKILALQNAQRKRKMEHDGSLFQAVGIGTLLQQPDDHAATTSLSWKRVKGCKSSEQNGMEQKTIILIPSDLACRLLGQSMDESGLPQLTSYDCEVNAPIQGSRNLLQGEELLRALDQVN
Chain of Hepatocyte nuclear factor 6 (Homo sapiens) (Q9UBC0 whole entry, looked up): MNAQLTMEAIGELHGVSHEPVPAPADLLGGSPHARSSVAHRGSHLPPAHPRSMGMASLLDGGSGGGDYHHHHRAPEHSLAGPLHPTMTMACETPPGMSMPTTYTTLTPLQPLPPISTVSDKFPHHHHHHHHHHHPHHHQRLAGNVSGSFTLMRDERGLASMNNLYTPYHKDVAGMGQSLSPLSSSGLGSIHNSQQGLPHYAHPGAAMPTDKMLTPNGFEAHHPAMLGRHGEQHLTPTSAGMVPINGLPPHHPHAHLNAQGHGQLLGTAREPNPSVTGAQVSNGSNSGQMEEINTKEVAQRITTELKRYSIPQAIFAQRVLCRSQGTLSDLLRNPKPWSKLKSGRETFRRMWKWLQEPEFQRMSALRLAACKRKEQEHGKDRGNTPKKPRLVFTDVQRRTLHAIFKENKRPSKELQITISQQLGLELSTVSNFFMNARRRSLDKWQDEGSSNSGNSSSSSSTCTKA
Chain of Bile acid receptor (Homo sapiens) (Q96RI1 whole entry, looked up): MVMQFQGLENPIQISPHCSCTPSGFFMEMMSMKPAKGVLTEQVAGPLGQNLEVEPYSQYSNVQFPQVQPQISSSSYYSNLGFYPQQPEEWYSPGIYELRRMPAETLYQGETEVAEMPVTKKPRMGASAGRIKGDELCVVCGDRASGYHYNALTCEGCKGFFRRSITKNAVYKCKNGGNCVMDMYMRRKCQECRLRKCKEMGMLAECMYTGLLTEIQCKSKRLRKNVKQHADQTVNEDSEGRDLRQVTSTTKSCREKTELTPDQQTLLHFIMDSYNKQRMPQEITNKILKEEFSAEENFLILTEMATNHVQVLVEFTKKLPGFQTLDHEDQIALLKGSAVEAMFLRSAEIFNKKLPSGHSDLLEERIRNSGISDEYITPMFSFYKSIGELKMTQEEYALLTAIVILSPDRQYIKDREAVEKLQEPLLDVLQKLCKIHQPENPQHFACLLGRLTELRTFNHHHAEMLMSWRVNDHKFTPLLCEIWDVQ

CC(C)(C)C(O)/C(=C\c1ccc(Cl)cc1Cl)n1cncn1 (centres undefined)
active: [17] 5 µM
not listed: [19] | [20]
inactive: all other assays above

CCc1ccc(C(=O)NN(C(=O)c2cc(C)cc(C)c2)C(C)(C)C)cc1
active: [3] 16.5 µM
not listed: [15] | [17] | [20]
inactive: all other assays above

CNC(=O)Oc1ccccc1OC(C)C
not listed: [10] | [19] | [20]
inactive: all other assays above

COP(=S)(OC)Oc1ccc([N+](=O)[O-])cc1
not listed: [2] | [11] | [17] | [19]
inactive: all other assays above

CC1(c2ccc(Oc3ccccc3)cc2)OC(=O)N(Nc2ccccc2)C1=O (centres undefined)
not listed: [2] | [15] | [19]
inactive: all other assays above

[2H]C1([2H])[n+]2ccccc2-c2cccc[n+]2C1([2H])[2H]
active: [1] 78.7 µM
not listed: [2] | [10] | [15] | [19]
inactive: all other assays above

O=S(=O)(O)C(F)(F)C(F)(F)C(F)(F)C(F)(F)C(F)(F)C(F)(F)C(F)(F)C(F)(F)F
inactive: [1] | [3] | [4] | [6] | [7] | [8] | [9] | [12] | [13] | [14] | [16] | [17]
active: [1] 134 µM | [3] 102 µM | [4] 153 µM | [6] 56.1 µM and 233 µM | [8] 143 µM and 58.9 µM and 223 µM | [13] 53.6 µM | [14] 84 µM | [16] 182 µM and 54.8 µM

ClC1C(Cl)C(Cl)C(Cl)C(Cl)C1Cl (centres undefined)
inactive: [1] | [2] | [3] | [4] | [6] | [7] | [8] | [20] | [9] | [10] | [12] | [13] | [14] | [16]
active: [1] 100 µM and 69.6 µM | [6] 8.89 µM | [12] 161 µM and 58.2 µM

O=C(Nc1ccccc1)Nc1cnns1
active: [3] 90.3 µM | [9] 50 µM | [10] 50 µM | [16] 93.4 µM
not listed: [2] | [15] | [17] | [19]
inactive: all other assays above

N#Cc1c(Cl)c(Cl)c(Cl)c(C#N)c1Cl
not listed: [2] | [15] | [17]
inactive: all other assays above

CN1CSC(=S)N(C)C1
active: [17] 50 µM
not listed: [19] | [20]
inactive: all other assays above

C[C@H]1[C@H](c2ccc(Cl)cc2)SC(=O)N1C(=O)NC1CCCCC1
active: [3] 15.4 µM | [18] 27.2 µM
not listed: [10] | [15] | [17] | [19] | [20]
inactive: all other assays above
